In the library only some 7.3% were active in any assay of this set; here they are far more common.
FMDV antiviral – blocks foot and mouth disease virus; FMDV antiviral cell-based qHTS; Potency, µM (highest dose often 57.9 µM), for the others: top-dose activity change, negative = inhibition, actives largely listed as inhibitors; actives 1.2% (n = 410,000); calls by dose curve; tested in HEK293T cells; note: read-out not given here; potency is the fitted concentration of half-maximal effect; nearly all actives have a fitted effect of over 45% in size
Vaccinia Venus – inhibitors of vaccinia virus (Venus reporter); Vaccinia virus Venus reporter expression, fluorescence; Potency, µM (series often up to 36.5 µM), inactives show at the highest dose activity change, negative = inhibition, actives largely listed as inhibitors; actives 0.46% (n = 330,000); AID 720580; calls by dose curve; tested in A549 cells; note: potency is the fitted concentration of half-maximal effect; nearly all actives have a fitted effect of over 30% in size
HCMV inh – human cytomegalovirus inhibition; activity change, negative = inhibition, % at 57.5 µM; HFF cells, HCMV-luciferase reporter, 72 h; stronger effect = lower value; actives 4.5% (n = 410,000); in the data active = activity change below about -60%; inconclusive = no clear call, values can overlap the other calls; inactive = above about -39%
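Inhibition of viral replication was scored as loss of reporter luminescence in HFFs infected with HCMV-luciferase (MOI 1 PFU/cell) for 72 h; compounds tested at 2 doses, normalized to buffer and Salinomycin controls.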
VACV mCherry inh – vaccinia inhibition (mCherry reporter); Vaccinia virus mCherry reporter infection, fluorescence; Potency, µM (highest dose often 36.5 µM), for inactives: at the top dose activity change, negative = inhibition, hits mostly inhibitors; actives 0.63% (n = 310,000); AID 720579; calls by dose curve; tested in A549 cells; note: potency is the fitted concentration of half-maximal effect; nearly all actives have a fitted effect of over 35% in size
HCV inhibitor – inhibitors of hepatitis C virus infection | actives 3.4% (n = 340,000) | Huh7.5.1 HCVcc-Cre infection, luciferase reporter, 44 h | AID 651820 | Potency, µM (highest dose often 41.8 µM), for inactives: at the highest dose activity change, negative = inhibition, usual class: inhibitors; active = well fitted inhibition curve with a large enough effect; inconclusive = small, poorly fitted or top-dose-only effect, or another doubt; inactive = no such curve, though single readings can be large or run the other way; note: potency is the fitted concentration of half-maximal effect
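Seed cells (1,000/well) for 4 h; treat with compound and infect with HCVcc-Cre, moi about 0.5. Incubate 44 h, then detect luciferase activity.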
Starred values were filed as active, the others as inactive; i = inactive; ? = inconclusive; . = not tested or not shown; [ ] = dose if it differs, or a comment. % is set by controls: 0 for no effect and ±100 for the full control effect.

SMILES | FMDV antiviral | Vaccinia Venus | HCMV inh | VACV mCherry inh | HCV inhibitor
CC(O)C1C=CC=CC(=O)OC2CC3OC4C5OC5(C)C(O)CC4(COC(=O)C(O)C(C)CCO1)C2(C)C31CO1 (stereo unspecified) | . | . | -98* | . | .
Nc1ccccc1N=Cc1ccc(-c2cccc(Cl)c2)o1 | ? | ? | 42 | -9% | 10µM*
CCOc1ccccc1C(=O)NCc1ccc2c(c1)CCN2C(C)=O | 42% | -26% | 26 | ? | .
CC(C)CC(=O)OCc1cc(=O)n2nc(C3CCCCC3)sc2n1 | 39% | 1% | 10 | -3% | .
O=C(NCc1ccncc1)c1cnn(-c2ncc3c(n2)-c2ccccc2CC3)c1C1CC1 | -11% | -8% | . | i | .
O=c1oc2c3c4c(cc2c2c1CCC2)OCCN4CCC3 | -22% | ? | -68* | ? | ?
O=C(CCNS(=O)(=O)c1ccc(Cl)cc1)N1CCCC1 | -6% | -18% | -71* | -22% | -3%
Cc1c(C(=O)c2ccc(Cl)cc2Cl)cnc2cc3c(cc12)OCO3 | ? | . | 9 | . | 10µM*
O=S(=O)(c1ccc(Cl)cc1)c1nc(-c2ccco2)oc1SCc1ccc(F)cc1 | ? | -19% | -20 | -19% | .
Cn1c(=O)c2c(ncn2CC(=O)Nc2ccccc2Sc2ccccc2)n(C)c1=O | . | -20% | -76* | -11% | -9%
COc1ccc(C(=O)Nc2nc3ccc(OC)cc3s2)cc1 | 28% | . | 23 | . | ?
COCc1c(C(=O)N2CCN(C3CCCC3)CC2)cnn1-c1ncc2c(n1)-c1ccccc1CCC2 | -8% | -1% | . | -22% | .
Cc1ccc(Cn2ccc(NC(=O)c3nn(C)cc3[N+](=O)[O-])n2)cc1 | -5% | -26% | -77* | ? | ?
CC12CN(NC(=O)c3ccccc3F)C3(C#N)CC1CCC23C (stereo unspecified) | 3% | -18% | -75* | -25% | 23%
CCOC(=O)c1ccc(N2C(=O)c3n[nH]c(-c4ccco4)c3C2c2ccc(OC)cc2OC)cc1 (stereo unspecified) | ? | -18% | -105* | -13% | .
COc1ccc2c(c1OC)CN1CCc3cc4c(cc3[C@H]1C2)OCO4 | ? | -4% | . | ? | 11µM*
COc1ccc2c(c1)NC(c1ccc(OCC(C)C)cc1)=NC(c1ccncc1)=N2 | 14% | -16% | 12 | -7% | .
CC(=O)c1ccc(C(=O)Nc2sc3c(c2C(N)=O)CCN(Cc2ccccc2)C3)cc1 | . | . | -74* | . | .
Cn1c(CSCc2ccc(Cl)c(Cl)c2)n[nH]c1=S | ? | -24% | -67* | ? | -1%
Cc1ccc(S(=O)(=O)N(C)C)cc1-n1c(SCC(=O)Nc2ccc(F)cc2)nc2ccccc2c1=O | -8% | . | -19 | . | ?
COc1ccc2c(c1OC)CN1CCc3cc4c(cc3C1C2)OCO4 (stereo unspecified) | ? | -20% | -87* | -15% | -28%
O=C1c2ccccc2NC(c2cn[nH]c2-c2ccccc2)N1O (stereo unspecified) | -27% | -20% | -19 | -24% | -10%
CC(C)(C)c1nc2ccccc2c2nnc(SCC(=O)Nc3nc4ccccc4s3)n12 | ? | -23% | 10 | -21% | 13µM*
COC(=O)[C@@H]1[C@@H](CO)[C@@H]2Cn3c(ccc(Br)c3=O)[C@@H]2N1CCc1ccccc1 | . | . | -33 | . | .
Cc1cnc(CNc2ncnc3ccc(-c4ccccc4C#N)cc23)cn1 | -13% | 16% | . | 13% | .
SMILES | FMDV antiviral | Vaccinia Venus | HCMV inh | VACV mCherry inh | HCV inhibitor
CC1CC(Nc2ccccc2)c2ccccc2N1C(=O)c1cccnc1 (stereo unspecified) | . | ? | -36 | ? | 5.6µM*
Cc1[nH]c2ccccc2c1C(=O)C(=O)N1c2ccccc2CC1C (stereo unspecified) | ? | ? | -62* | ? | ?
COc1cc2nc(CC(O)c3nc4cc(OC)c(OC)cc4[nH]3)[nH]c2cc1OC (stereo unspecified) | . | -22% | . | -3% | .
Cc1ccc(OCC(=O)NC(=S)Nc2ccccn2)c(Br)c1 | 16µM* | -10% | -63* | i | 18%
O=C(Nc1ccc(-c2csc(Nc3ccc(Cl)cc3)n2)cc1)c1cccc(C(F)(F)F)c1 | 20µM* | ? | ? | ? | 11µM*
CC(=O)N1CCN(c2ccccc2NC(=O)COc2cc(C)ccc2C(C)C)CC1 | ? | -32% | ? | . | ?
CCCN1C2CCCC1CC(NC(=O)c1cc(OC)c(OC)c(OC)c1)C2 (stereo unspecified) | 8% | 0% | -104* | -5% | -5%

Compound activity as filed in PubChem.
